# Calls of active or inactive are those of the source.
# Experiments:
# Albumin (Bos taurus) = Albumin (Bos taurus) (UniProt P02769); assay: bovine serum albumin binders on microarray, profiling panel, artefact control for SMM control protein annotation, biochemical, small-molecule microarray, Alexa647 label, 635/667 nm fluorescence (AID 1118); settings: BSA-A647 binding, fluorescence 635 nm, higher = more signal;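 further: score merges 667 nm emission intensity and signal-to-noise per printed compound spot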
# [1] = small-molecule microarray binders of probe aXIP, primary screen, biochemical, NeuroSMM set, 635/667 nm fluorescence (AID 1119); settings: higher = more signal, called active from +8 up or from −8 down;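 further: probe is the protein aXip251-270 applied at 1 µg/mL to compound-printed slides; binding of probe to printed compounds measured as 667 nm fluorescence plus signal to noise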
# [2] = small-molecule binders of probe aNOTCH3, primary screen, biochemical, small-molecule microarray, 635/667 nm fluorescence (AID 1120); settings: higher = more signal;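 further: probe is a biotin-tagged antibody raised against NOTCH3 rather than NOTCH3 protein; score merges spot fluorescence near 667 nm with spot signal to noise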
# [3] = small-molecule binders of probe aNOTCH2, primary screen, biochemical, small-molecule microarray, 635/667 nm fluorescence (AID 1121); settings: higher = more signal;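 further: score merges feature fluorescence read at 667 nm with its signal to noise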
# [4] = target: Carbonic anhydrase 2 (Homo sapiens) (UniProt P00918); assay: CAII small-molecule binders, profiling panel, biochemical, small-molecule microarray, Alexa647-labelled CAII (AID 1122); settings: CAII-A647 binding fluorescence, higher = more signal
# [5] = COS7 lysate on small-molecule microarray, probe aHis, 635 nm (AID 1123); settings: COS7 cell lysate, fluorescence, higher = more signal;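 further: z-score combines 667nm fluorescence intensity with signal-to-noise per printed compound spot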
# [6] = compound binding in COS7 lysate, probe aLAP1, primary screen, cell lysate, small-molecule microarray (AID 1124); settings: probe aLAP1, fluorescence, higher = more signal;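 further: lysate comes from COS7 cells expressing LAP1 and is applied at 0.3 µg/mL; score merges spot fluorescence near 667 nm with signal-to-noise over triplicate slides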
# Sam68 (KHDRBS1) = assay: Sam68 small-molecule binders, primary screen, biochemical, small-molecule microarray, 635 nm fluorescence (AID 1125); settings: small-molecule microarray binding, higher = more signal;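 further: score merges 667 nm channel intensity with signal to noise over triplicate slides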
# [7] = tested on: Chordin-like protein 2 (CHRDL2); assay: CHRDL2 small-molecule binders, primary screen, biochemical, small-molecule microarray, 635 nm fluorescence (AID 1126); settings: small-molecule microarray binding, fluorescence 635 nm; higher = more signal;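 further: printed compound slides probed with Chrdl2 protein at 4 µg/mL for 1 h at 4 C; score merges 667 nm emission intensity with signal to noise over three replicate slides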
# [8] = target: Concanavalin-A (Canavalia ensiformis) (UniProt P02866); assay: ConA small-molecule binders, primary screen, artefact control for SMM control protein annotation, biochemical, small-molecule microarray, Alexa647 label, 635 nm (AID 1127); settings: ConA-A647 binding fluorescence, higher = more signal;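 further: z combines 667 nm emission intensity with signal-to-noise across three replicate slides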
# [9] = anti-His antibody binders, primary screen, artefact control for SMM control protein annotation, biochemical, small-molecule microarray, 635 nm fluorescence (AID 1128); settings: anti-His Alexa647 antibody binding, higher = more signal;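 further: score merges feature fluorescence with signal-to-noise for each printed compound spot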
# [10] = tested on: Human papillomavirus type 1a E7 protein (residues 1-88); assay: HPV1a E7 small-molecule binders, primary screen, biochemical, small-molecule microarray, residues 1-88, 635 nm (AID 1129); settings: small-molecule microarray binding, fluorescence 635 nm; higher = more signal
# [11] = target: Focal adhesion kinase 1 (Homo sapiens) (UniProt Q05397); assay: small-molecule microarray binders of FAK, primary screen, biochemical, 635/667 nm fluorescence, BSA, DTT (AID 1130); settings: PTK2 binding, 635 nm fluorescence, higher = more signal;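 further: composite of spot emission at 667 nm and signal to noise over triplicate slides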
# [12] = tested on: Fibrinogen (Alexa647-labelled); assay: fibrinogen binders on compound microarrays, profiling panel, artefact control for SMM control-protein annotation, biochemical, small-molecule microarray, 635/667 nm fluorescence (AID 1131); settings: fibrinogen-A647 binding fluorescence, higher = more signal;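 further: z-score merges 667 nm fluorescence with per-spot signal-to-noise over triplicate slides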
# [13] = target: Follistatin (Homo sapiens) (UniProt P19883); assay: follistatin binders on small-molecule microarrays, primary screen, biochemical, small-molecule microarray, 635/667 nm fluorescence (AID 1132); settings: FST binding, 635 nm fluorescence, higher = more signal
# [14] = target: Fibroblast growth factor 2 (Homo sapiens) (UniProt P09038); assay: FGF2 binders on small-molecule microarrays, primary screen, biochemical, small-molecule microarray, 635/667 nm fluorescence (AID 1133); settings: small-molecule microarray binding, FGF2, fluorescence 635/667; higher = more signal
# [15] = mitochondrial membrane potential change in A549 cells, profiling panel, cell-based, JC-1 fluorescence, basal, 24 h, 100 nL (AID 1138); settings: higher = more signal;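 further: A549 lung adenocarcinoma cells under basal conditions with no added stimulus; test concentration not given here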
# Lefty1 = Lefty1 binders on small-molecule microarrays, primary screen, biochemical, small-molecule microarray, 635/667 nm fluorescence (AID 1139); settings: small-molecule microarray binding, fluorescence 635/667; higher = more signal
# [16] = tested on: wheat germ agglutinin (Triticum aestivum), Alexa647-labelled; assay: wheat germ agglutinin binders on compound microarrays, profiling panel, artefact control for SMM control-protein annotation, biochemical, small-molecule microarray, 635/667 nm fluorescence (AID 1140); settings: WGA-A647 binding, 635 nm fluorescence, higher = more signal;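 further: score merges 667 nm feature emission with signal to noise over triplicate slides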
# [17] = target: Luciferin 4-monooxygenase (Photinus pyralis) (UniProt P08659); assay: firefly luciferase enzyme inhibitors, primary screen, biochemical, luminescence, purified enzyme, 2006 set (AID 1141); settings: SteadyGlo luminescence, 30 min, higher = more signal, called active from +8 up or from −8 down;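 further: cell-free assay with purified firefly luciferase at 100 ng per well in PBS; test concentration not given here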
# Chain of Luciferin 4-monooxygenase (Photinus pyralis) (P08659 whole entry, looked up): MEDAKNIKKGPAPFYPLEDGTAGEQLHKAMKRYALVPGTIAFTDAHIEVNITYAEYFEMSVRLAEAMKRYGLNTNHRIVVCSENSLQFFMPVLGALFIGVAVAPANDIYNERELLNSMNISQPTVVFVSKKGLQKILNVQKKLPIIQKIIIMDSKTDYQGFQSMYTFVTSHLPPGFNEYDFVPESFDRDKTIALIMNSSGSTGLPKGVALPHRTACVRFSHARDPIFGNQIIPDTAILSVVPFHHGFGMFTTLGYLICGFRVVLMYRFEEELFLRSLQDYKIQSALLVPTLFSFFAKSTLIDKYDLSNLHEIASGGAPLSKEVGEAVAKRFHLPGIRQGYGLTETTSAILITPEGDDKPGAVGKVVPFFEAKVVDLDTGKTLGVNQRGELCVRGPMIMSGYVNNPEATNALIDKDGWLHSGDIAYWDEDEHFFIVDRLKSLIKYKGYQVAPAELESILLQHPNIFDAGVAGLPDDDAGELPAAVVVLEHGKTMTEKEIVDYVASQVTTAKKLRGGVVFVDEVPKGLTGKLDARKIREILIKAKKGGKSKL
# Chain of Focal adhesion kinase 1 (Homo sapiens) (Q05397 whole entry, looked up): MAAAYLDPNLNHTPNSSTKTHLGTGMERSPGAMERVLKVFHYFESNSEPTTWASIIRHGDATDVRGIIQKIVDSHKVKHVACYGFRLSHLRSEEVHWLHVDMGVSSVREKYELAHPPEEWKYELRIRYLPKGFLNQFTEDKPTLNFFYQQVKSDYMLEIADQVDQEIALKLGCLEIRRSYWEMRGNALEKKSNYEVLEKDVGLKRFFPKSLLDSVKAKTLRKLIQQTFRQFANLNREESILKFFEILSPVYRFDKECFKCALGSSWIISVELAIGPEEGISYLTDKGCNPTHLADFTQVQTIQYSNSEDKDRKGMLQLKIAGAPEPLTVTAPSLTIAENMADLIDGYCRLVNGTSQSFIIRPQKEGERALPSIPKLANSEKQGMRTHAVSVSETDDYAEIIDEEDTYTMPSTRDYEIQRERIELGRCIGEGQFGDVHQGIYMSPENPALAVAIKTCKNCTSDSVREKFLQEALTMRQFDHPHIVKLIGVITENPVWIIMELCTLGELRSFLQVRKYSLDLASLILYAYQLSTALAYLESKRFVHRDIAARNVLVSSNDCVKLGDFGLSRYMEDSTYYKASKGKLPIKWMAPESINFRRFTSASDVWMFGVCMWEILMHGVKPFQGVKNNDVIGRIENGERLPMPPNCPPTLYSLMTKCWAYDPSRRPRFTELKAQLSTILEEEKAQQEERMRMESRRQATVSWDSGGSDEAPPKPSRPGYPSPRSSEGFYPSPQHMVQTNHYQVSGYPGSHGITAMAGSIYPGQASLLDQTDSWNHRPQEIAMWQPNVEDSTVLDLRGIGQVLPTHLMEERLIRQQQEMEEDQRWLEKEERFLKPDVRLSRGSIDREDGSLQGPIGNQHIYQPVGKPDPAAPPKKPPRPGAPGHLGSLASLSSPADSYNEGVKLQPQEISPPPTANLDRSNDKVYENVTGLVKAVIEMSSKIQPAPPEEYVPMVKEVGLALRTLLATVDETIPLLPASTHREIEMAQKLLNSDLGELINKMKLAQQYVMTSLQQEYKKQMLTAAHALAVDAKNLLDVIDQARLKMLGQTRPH
# Chain of Fibroblast growth factor 2 (Homo sapiens) (P09038 whole entry, looked up): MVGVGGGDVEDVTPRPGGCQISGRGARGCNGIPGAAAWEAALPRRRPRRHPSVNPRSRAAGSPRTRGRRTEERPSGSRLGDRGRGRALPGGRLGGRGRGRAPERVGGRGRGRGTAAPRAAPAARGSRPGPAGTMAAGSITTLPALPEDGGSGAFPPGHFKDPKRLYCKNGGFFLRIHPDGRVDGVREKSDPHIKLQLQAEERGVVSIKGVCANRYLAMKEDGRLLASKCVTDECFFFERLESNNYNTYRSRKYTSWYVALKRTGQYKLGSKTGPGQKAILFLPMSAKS
# Chain of Concanavalin-A (Canavalia ensiformis) (P02866 whole entry, looked up): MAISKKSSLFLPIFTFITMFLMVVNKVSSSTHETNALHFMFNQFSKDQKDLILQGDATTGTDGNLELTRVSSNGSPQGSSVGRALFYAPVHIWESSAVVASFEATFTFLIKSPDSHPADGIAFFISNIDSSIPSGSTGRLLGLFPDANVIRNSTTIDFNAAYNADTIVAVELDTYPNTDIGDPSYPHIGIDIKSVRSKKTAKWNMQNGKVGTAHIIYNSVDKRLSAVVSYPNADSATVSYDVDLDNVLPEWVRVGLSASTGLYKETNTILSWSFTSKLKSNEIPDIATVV
# Chain of Albumin (Bos taurus) (P02769 whole entry, looked up): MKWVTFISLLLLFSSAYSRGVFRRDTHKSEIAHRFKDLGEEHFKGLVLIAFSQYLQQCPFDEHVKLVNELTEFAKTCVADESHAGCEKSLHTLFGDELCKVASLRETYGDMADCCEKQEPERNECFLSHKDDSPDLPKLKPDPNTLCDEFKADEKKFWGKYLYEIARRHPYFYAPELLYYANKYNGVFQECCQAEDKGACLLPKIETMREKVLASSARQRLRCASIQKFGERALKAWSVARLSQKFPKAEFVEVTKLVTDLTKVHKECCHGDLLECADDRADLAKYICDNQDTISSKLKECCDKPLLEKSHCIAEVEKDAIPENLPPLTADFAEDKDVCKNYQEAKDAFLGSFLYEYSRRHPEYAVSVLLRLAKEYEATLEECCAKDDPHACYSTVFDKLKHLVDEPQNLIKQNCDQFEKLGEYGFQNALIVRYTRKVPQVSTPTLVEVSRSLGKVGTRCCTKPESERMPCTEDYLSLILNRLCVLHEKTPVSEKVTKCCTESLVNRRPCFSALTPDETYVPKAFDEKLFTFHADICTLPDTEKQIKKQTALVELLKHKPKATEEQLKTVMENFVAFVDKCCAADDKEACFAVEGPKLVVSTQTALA
# Chain of Follistatin (Homo sapiens) (P19883 whole entry, looked up): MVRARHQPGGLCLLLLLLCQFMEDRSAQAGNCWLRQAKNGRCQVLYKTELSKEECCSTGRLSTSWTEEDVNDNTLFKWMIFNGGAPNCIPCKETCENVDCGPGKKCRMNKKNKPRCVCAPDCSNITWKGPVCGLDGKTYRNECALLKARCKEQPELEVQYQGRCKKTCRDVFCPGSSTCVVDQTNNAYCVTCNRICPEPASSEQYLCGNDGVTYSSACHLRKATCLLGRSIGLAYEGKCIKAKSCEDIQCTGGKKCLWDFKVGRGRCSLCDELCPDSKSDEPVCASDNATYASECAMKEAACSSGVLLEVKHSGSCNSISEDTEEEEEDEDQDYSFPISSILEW
Compound,composite z-score (Albumin (Bos taurus)),composite Z-score [1],composite z-score [2],composite z-score [3],composite z-score [4],composite z-score [5],composite z-score [6],composite z-score (Sam68 (KHDRBS1)),composite z-score [7],composite z-score [8],composite z-score [9],composite z-score [10],composite z-score [11],composite z-score [12],composite z-score [13],composite z-score [14],z-score [15],composite z-score (Lefty1),composite z-score [16],z-score [17]
CN1C(=O)C2C(C1=O)C1C=C(CCCO)C2C(c2cccs2)N1C (stereo not given),0.565,0.654 (inactive),-0.154,-0.231,0.779,0.138,1.62,-0.27,-0.0999,-0.774,0.121,-0.612,-0.0834,-0.234,0.143,0.0096,1.15,-0.76,-0.1,-0.39 (inactive)
Cc1ccc(S[C@]2(C(=O)NCc3ccccc3)CC(=O)N(Cc3ccccc3)[C@@H]2c2ccc(CO)cc2)cc1,-0.398,0.115 (inactive),-0.25,-0.149,0.654,1.86,0.569,0.176,-0.525,0.423,3.05,0.0804,0.691,-0.909,-0.211,-0.524,0.561,-1.33,-0.425,-0.627 (inactive)
O=C1C[C@@](C(=O)NC2CC2)(c2ccc([N+](=O)[O-])cc2)[C@@H](c2ccc(CO)cc2)N1CC12CC3CC(CC(C3)C1)C2,0.374,-0.172 (inactive),-0.0236,-0.0091,0.22,0.681,-0.107,0.684,-0.203,1,0.294,0.831,0.473,0.934,1.21,0.0882,0.0799,0.427,0.553,1.12 (inactive)
Cc1ccc(S[C@]2(C(=O)NCC(C)C)CC(=O)N(Cc3ccccc3Cl)[C@@H]2c2ccc(CO)cc2)cc1,-0.968,-0.12 (inactive),-0.312,-0.162,0.738,0.678,-0.0092,-0.897,-0.796,-1.88,1.8,-1.41,-1.09,-0.804,-1.5,-1.21,1.37,-2.17,0.208,-0.79 (inactive)
CC(C)CNC(=O)[C@@H]1c2ccccc2C(=O)N(Cc2cc(C(F)(F)F)cc(C(F)(F)F)c2)[C@H]1c1ccc(CO)cc1,-0.881,0.0089 (inactive),0.0596,0.127,0.5,0.361,0.0574,-0.636,-0.629,-0.928,-0.137,-0.569,0.093,-0.419,-0.137,-0.124,0.157,-0.851,0.204,-0.975 (inactive)
